According to PubChem BioAssay (Tox21):
Records with an inconclusive call do not appear. Calls of active or inactive are those of the source. Unless noted, the call rests on the fitted dose curve; in most records, active means well fitted curve in the direction sought with a large enough effect in the repeat runs; inconclusive means weak or mixed curves; inactive means no such curve, though single readings can be large; an effect the other way counts as inactive or inconclusive.

Key:
[1] = target: Aryl hydrocarbon receptor (Homo sapiens) (UniProt P35869); assay: qHTS assay to identify small molecule that activate the aryl hydrocarbon receptor (AhR) signaling pathway (AID 743085);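 further: HG2L7.5c1 human HepG2 liver cells with stably integrated DRE-driven firefly reporter; series mostly up to about 70 µM; nearly all actives have a fitted effect of over 15% in size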
In short: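 AhR agonist activity is inferred from enhanced light output of a DRE-controlled firefly luciferase reporter in HepG2 cells, measured with ONE-Glo following 24 h treatment at 37C.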

[2] = qHTS assay to identify small molecule that activate the aryl hydrocarbon receptor (AhR) signaling pathway - cell viability counter screen (AID 743086);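 further: HepG2 liver cells carrying the AhR DRE luciferase reporter; series mostly up to about 70 µM; nearly all actives have a fitted effect of over 45% in size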
In short: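 HepG2-AhR-luc (HG2L7.5c1) cells, 4000/well, treated 24 h at 37 C with compound; viability measured as CellTiter-Fluor fluorescence after 30 min in the same wells as the luciferase read.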

[3] = target: Peroxisome proliferator-activated receptor gamma (Homo sapiens) (UniProt P37231); assay: qHTS assay to identify small molecule agonists of the peroxisome proliferator-activated receptor gamma (PPARg) signaling pathway (AID 743094; active means well fitted activation curve with a large enough effect in the signal ratio in the repeat runs, not every such curve was filed as active; the % refers to the signal ratio)
In short: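 GeneBLAzer PPARg UAS-bla HEK293H cells carrying a stably integrated beta-lactamase reporter were pre-incubated 5 h at 37C, then exposed to compounds in DMSO for 17 h at 37C; LiveBLAzer B/G FRET substrate was added for 1 h at room temperature and fluorescence read.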

[4] = target: Peroxisome proliferator-activated receptor gamma (Homo sapiens) (UniProt P37231); assay: qHTS assay to identify small molecule antagonists of the peroxisome proliferator-activated receptor gamma (PPARg) signaling pathway (AID 743191; calls by dose curve; further: series mostly up to about 63 µM; nearly all actives have a fitted effect of over 30% in size)
In short: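 GeneBLAzer PPARg UAS-bla HEK293H cells, 5 h post-plating, exposed to compounds 17 h at 37C. LiveBLAzer B/G FRET substrate added for 1 h at room temperature; beta-lactamase reporter read by fluorescence intensity.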

[5] = qHTS assay to identify small molecule antagonists of the peroxisome proliferator-activated receptor gamma (PPARg) signaling pathway - cell viability counter screen (AID 743194); further: nearly all actives have a fitted effect of over 55% in size
In short: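 Cytotoxicity counter screen in PPARg-bla HEK293H cells, same wells as reporter assay. Compounds plus 50 nM rosiglitazone (final) for 17 h at 37 C, then viability read by CellTiter-Glo luminescence.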

[6] = qHTS assay for small molecule agonists of the antioxidant response element (ARE) signaling pathway (AID 743202; active means well fitted activation curve with a large enough effect in the signal ratio in the repeat runs, not every such curve was filed as active; the % refers to the signal ratio)
In short: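 Agonist mode reporter screen: HepG2 cells with ARE-controlled beta-lactamase are incubated with test compounds for 16 h at 37 C, and beta-lactamase activity is measured as fluorescence of cleaved B/G FRET substrate.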

[7] = qHTS assay for small molecule agonists of the antioxidant response element (ARE) signaling pathway - cell viability counter screen (AID 743203; calls by dose curve; further: nearly all actives have a fitted effect of over 55% in size)
In short: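 CellSensor ARE-bla HepG2 cells, 2,000 per well, rested 5 hrs at 37C/5% CO2, then exposed to compound in DMSO for 16 hrs; viability read as CellTiter-Glo luminescence after 30 min at room temperature, in the reporter wells.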

[8] = qHTS assay for small molecule activators of the heat shock response signaling pathway - cell viability counter screen (AID 743209); further: nearly all actives have a fitted effect of over 50% in size
In short: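 CellSensor HSE-bla HeLa cells, plated overnight at 37 C/5% CO2, were exposed to compounds in DMSO for 5 h at 37 C. Viability was then read in the same wells by CellTiter-Glo luminescence after 30 min at room temperature.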

[9] = qHTS assay for small molecule activators of the heat shock response signaling pathway (AID 743210; active means well fitted activation curve with a large enough effect in the signal ratio in the repeat runs, with a control signal flat, not every such curve was filed as active; the % refers to the signal ratio;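 further: HeLa cells with beta-lactamase reporter driven by heat shock elements; series mostly up to about 63 µM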)
In short: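 Quantitative high-throughput format using an engineered HeLa line in which heat shock response elements drive beta-lactamase; after 5 h with compound, cells received a B/G FRET substrate and fluorescence was read.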

[10] = qHTS assay to identify small molecule agonists of the peroxisome proliferator-activated receptor delta (PPARd) signaling pathway - cell viability counter screen (AID 743211); further: nearly all actives have a fitted effect of over 55% in size
In short: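 qHTS cell viability: PPARd-bla HEK293H; 17 h cpd, 37C; CellTiter-Glo, luminescence at 30 min RT.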

[11] = target: Peroxisome proliferator-activated receptor delta (Homo sapiens) (UniProt Q03181); assay: qHTS assay to identify small molecule agonists of the peroxisome proliferator-activated receptor delta (PPARd) signaling pathway (AID 743212; calls by dose curve)
In short: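 Quantitative high-throughput agonist screen in a HEK293H beta-lactamase reporter line under UAS control. Compounds in DMSO, at 37 C. Fluorescence read after 2 h with FRET substrate at room temperature.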

[12] = qHTS assay to identify small molecule antagonists of the peroxisome proliferator-activated receptor delta (PPARd) signaling pathway - cell viability counter screen (AID 743213); further: nearly all actives have a fitted effect of over 50% in size
In short: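 Agonist-stimulated (L165041, 300 nM final) HEK293H PPARd UAS-bla cells are exposed to compounds for 17 h at 37 C, and ATP-based luminescence (CellTiter-Glo) from the same wells reports cytotoxicity.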

[13] = target: Bile acid receptor (Homo sapiens) (UniProt Q96RI1); assay: qHTS assay to identify small molecule antagonists of the farnesoid-X-receptor (FXR) signaling pathway (AID 743217; active means well fitted inhibition curve with a large enough effect in the signal ratio in the repeat runs, not every such curve was filed as active; the % refers to the signal ratio)
In short: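 FXR-UAS-bla HEK 293T cells pre-incubated 5 h at 37 °C, then exposed to compounds with chenodeoxycholic acid (50 uM final) for 16 h at 37 °C. Beta-lactamase reporter read by LiveBLAzer B/G FRET substrate fluorescence after 2 h at room temperature.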

[14] = qHTS assay to identify small molecule agonists of the farnesoid-X-receptor (FXR) signaling pathway - cell viability counter screen (AID 743218); further: nearly all actives have a fitted effect of over 45% in size
In short: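 FXR-UAS-bla HEK 293T cells, plated 5 h at 37 C, were exposed to compounds for 16 h at 37 C. CellTiter-Glo was then added to the same wells as the bla readout; luminescence read after 30 min at room temperature.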

[15] = target: Bile acid receptor (Homo sapiens) (UniProt Q96RI1); assay: qHTS assay to identify small molecule agonists of the farnesoid-X-receptor (FXR) signaling pathway (AID 743220; active means well fitted activation curve with a large enough effect in the signal ratio in the repeat runs, not every such curve was filed as active; the % refers to the signal ratio)
In short: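 Beta-lactamase reporter under UAS control in GeneBLAzer FXR HEK 293T cells (5000/well) measured with LiveBLAzer FRET substrate after 2 h at room temperature. Compound exposure lasted 16 h at 37C.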

[16] = qHTS assay to identify small molecule antagonists of the farnesoid-X-receptor (FXR) signaling pathway - cell viability counter screen (AID 743221; active means well fitted cell-killing curve with a large enough effect in the repeat runs, not every such curve was filed as active; further: nearly all actives have a fitted effect of over 50% in size)
In short: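 After a 5 h settling period, FXR-bla HEK 293T cells receive compound and chenodeoxycholic acid (50 uM final) and incubate 16 h at 37 C; CellTiter-Glo luminescence, read after 30 min at room temperature, reports cell viability.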

[17] = target: Vitamin D3 receptor (Homo sapiens) (UniProt P11473); assay: qHTS assay to identify small molecule agonists of the vitamin D receptor (VDR) signaling pathway (AID 743222; calls by dose curve)
In short: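 VDR-bla cells were plated 4 h at 37C/5% CO2, then exposed to compounds in DMSO for 16 h. After LiveBLAzer B/G FRET substrate addition and 2 h at room temperature, beta-lactamase reporter fluorescence was read.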

[18] = target: Vitamin D3 receptor (Homo sapiens) (UniProt P11473); assay: qHTS assay to identify small molecule antagonists of the vitamin D receptor (VDR) signaling pathway (AID 743223; active means well fitted inhibition curve with a large enough effect in the signal ratio in the repeat runs, not every such curve was filed as active; the % refers to the signal ratio)
In short: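 Reporter line VDR-bla; stimulus 1alpha,25-(OH)2 vitamin D3, 3 nM final; compound co-addition, 16 h 37C/5% CO2; LiveBLAzer B/G substrate 2 h RT; fluorescence intensity.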

[19] = qHTS assay to identify small molecule agonists of the vitamin D receptor (VDR) signaling pathway - cell viability counter screen (AID 743224); further: series mostly up to about 63 µM; nearly all actives have a fitted effect of over 50% in size
In short: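 VDR-bla cells were preincubated 4 h at 37C/5% CO2, then exposed to compounds for 16 h. After the 2 h room-temperature bla FRET read, CellTiter-Glo was added to the same wells and luminescence read after 30 min.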

[20] = target: Peroxisome proliferator-activated receptor delta (Homo sapiens) (UniProt Q03181); assay: qHTS assay to identify small molecule antagonists of the peroxisome proliferator-activated receptor delta (PPARd) signaling pathway (AID 743215; active means well fitted inhibition curve with a large enough effect in the signal ratio in the repeat runs, not every such curve was filed as active; the % refers to the signal ratio; further: series mostly up to about 62 µM)
In short: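 PPARd UAS-bla HEK293H cells were pre-incubated 5 h at 37 C, then given test compounds in DMSO plus agonist L165041 (300 nM final). After 17 h at 37 C, beta-lactamase FRET substrate was added; fluorescence read after 2 h at room temperature.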

Measured: Potency

Chain of Peroxisome proliferator-activated receptor gamma (Homo sapiens) (P37231 whole entry, looked up): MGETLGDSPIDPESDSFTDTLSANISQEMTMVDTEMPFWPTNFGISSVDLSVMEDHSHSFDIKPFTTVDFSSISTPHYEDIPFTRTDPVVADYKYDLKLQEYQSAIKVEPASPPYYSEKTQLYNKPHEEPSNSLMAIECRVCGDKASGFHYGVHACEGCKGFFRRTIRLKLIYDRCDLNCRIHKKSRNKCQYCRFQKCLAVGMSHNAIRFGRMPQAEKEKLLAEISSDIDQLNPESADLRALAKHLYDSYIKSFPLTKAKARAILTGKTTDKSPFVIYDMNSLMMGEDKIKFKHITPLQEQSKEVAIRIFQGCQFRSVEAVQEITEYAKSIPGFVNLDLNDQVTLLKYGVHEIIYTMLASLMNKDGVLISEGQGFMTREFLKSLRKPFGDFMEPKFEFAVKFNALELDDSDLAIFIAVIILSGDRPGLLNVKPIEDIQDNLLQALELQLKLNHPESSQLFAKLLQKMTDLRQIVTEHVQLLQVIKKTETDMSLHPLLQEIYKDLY
Chain of Vitamin D3 receptor (Homo sapiens) (P11473 whole entry, looked up): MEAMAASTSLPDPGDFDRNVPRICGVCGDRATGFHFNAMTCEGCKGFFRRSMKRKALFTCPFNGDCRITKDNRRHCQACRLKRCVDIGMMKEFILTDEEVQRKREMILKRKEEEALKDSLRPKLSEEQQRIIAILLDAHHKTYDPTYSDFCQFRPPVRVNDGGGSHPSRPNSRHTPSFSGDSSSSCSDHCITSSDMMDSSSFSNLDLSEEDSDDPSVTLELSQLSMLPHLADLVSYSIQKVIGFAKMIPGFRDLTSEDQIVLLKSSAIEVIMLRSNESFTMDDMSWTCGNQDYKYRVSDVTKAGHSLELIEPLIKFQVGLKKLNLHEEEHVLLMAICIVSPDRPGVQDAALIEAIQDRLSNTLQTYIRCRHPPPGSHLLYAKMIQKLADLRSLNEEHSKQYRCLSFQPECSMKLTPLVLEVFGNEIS
Chain of Peroxisome proliferator-activated receptor delta (Homo sapiens) (Q03181 whole entry, looked up): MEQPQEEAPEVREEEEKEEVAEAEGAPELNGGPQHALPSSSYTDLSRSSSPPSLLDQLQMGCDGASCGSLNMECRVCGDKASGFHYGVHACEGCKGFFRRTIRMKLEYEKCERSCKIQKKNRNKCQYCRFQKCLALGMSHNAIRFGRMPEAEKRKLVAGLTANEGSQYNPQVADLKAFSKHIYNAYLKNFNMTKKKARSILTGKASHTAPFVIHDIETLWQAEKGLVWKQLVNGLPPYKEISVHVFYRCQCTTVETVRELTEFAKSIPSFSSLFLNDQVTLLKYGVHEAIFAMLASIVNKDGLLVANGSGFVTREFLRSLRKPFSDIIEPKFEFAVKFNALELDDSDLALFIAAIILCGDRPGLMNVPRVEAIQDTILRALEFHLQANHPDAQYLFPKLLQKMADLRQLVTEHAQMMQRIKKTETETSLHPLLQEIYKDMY
Chain of Bile acid receptor (Homo sapiens) (Q96RI1 whole entry, looked up): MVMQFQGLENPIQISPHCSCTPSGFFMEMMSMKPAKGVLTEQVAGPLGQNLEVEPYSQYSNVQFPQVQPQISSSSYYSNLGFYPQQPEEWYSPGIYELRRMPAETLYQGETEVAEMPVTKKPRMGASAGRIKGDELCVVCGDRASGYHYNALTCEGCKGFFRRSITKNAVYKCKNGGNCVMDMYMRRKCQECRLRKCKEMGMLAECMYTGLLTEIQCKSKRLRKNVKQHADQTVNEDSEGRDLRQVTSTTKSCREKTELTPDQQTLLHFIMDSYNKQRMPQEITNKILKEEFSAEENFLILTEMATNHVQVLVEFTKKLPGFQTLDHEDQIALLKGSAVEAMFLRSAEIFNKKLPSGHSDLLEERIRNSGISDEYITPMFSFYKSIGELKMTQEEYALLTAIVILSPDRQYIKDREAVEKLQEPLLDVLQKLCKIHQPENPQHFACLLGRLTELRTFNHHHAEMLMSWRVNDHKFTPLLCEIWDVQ
Chain of Aryl hydrocarbon receptor (Homo sapiens) (P35869 whole entry, looked up): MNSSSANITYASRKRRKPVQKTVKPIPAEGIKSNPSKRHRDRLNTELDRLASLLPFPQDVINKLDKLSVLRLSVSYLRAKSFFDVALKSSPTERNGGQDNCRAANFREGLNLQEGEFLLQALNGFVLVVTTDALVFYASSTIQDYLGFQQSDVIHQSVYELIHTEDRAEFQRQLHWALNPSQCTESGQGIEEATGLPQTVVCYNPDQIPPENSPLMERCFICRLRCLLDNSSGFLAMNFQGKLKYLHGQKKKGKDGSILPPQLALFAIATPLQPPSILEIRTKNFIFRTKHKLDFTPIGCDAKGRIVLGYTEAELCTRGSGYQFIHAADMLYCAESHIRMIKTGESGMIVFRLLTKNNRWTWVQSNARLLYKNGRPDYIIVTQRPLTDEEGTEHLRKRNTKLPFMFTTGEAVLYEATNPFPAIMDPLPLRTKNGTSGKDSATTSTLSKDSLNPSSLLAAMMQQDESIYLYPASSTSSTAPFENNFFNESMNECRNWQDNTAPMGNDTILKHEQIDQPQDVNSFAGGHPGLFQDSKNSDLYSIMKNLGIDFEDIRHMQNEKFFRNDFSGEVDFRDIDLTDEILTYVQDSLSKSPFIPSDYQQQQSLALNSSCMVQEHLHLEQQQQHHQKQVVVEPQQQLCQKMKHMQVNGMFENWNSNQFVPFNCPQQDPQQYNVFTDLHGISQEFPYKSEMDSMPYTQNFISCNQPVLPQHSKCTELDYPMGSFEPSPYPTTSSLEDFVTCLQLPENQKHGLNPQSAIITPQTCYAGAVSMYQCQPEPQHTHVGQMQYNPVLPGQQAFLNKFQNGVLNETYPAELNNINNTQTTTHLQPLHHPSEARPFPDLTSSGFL

O=C(O)c1ccc(O)cc1O
inactive: [1] | [2] | [3] | [4] | [5] | [6] | [7] | [8] | [9] | [10] | [11] | [12] | [13] | [14] | [15] | [16] | [17] | [18] | [19]

O=C(O)CN1C(=O)c2cccc3cccc(c23)C1=O
inactive: [1] | [2] | [3] | [4] | [5] | [6] | [7] | [8] | [9] | [10] | [11] | [12] | [20] | [14] | [16] | [17] | [18] | [19]

Nc1ccc(NC(=O)c2ccc(N)cc2)cc1
inactive: [1] | [2] | [3] | [4] | [5] | [6] | [7] | [8] | [9] | [10] | [11] | [12] | [20] | [14] | [19]

Cc1ccc(S(=O)(=O)NC(=O)NC2CCCCC2)cc1
inactive: [1] | [2] | [3] | [4] | [5] | [6] | [7] | [8] | [9] | [10] | [11] | [12] | [20] | [14] | [16] | [19]

Cc1cccc(C)c1NC(=O)c1cc(S(N)(=O)=O)c(Cl)cc1O
inactive: [1] | [2] | [3] | [4] | [5] | [6] | [7] | [8] | [9] | [10] | [11] | [12] | [20] | [13] | [14] | [16] | [17] | [18] | [19]

CCCCCCCCCCCCCCN(C)C
inactive: [1] | [2] | [3] | [4] | [5] | [6] | [7] | [8] | [9] | [14] | [16] | [17] | [18]

CCOCCC(=O)OCC
inactive: [1] | [2] | [3] | [4] | [5] | [6] | [7] | [8] | [9] | [10] | [11] | [12] | [20] | [14] | [16] | [17] | [18] | [19]

CC(=O)c1ccc[nH]1
inactive: [1] | [2] | [3] | [4] | [5] | [6] | [7] | [8] | [9] | [10] | [11] | [12] | [20] | [13] | [14] | [15] | [16] | [19]

CCC(CO)(CO)[N+](=O)[O-]
inactive: [1] | [2] | [3] | [4] | [5] | [6] | [7] | [8] | [9] | [10] | [11] | [12] | [20] | [13] | [14] | [15] | [16] | [17] | [18] | [19]

CC(C)c1ccc(C#N)cc1
inactive: [1] | [2] | [3] | [4] | [5] | [6] | [7] | [8] | [9] | [10] | [11] | [12] | [20] | [14] | [16] | [17] | [18] | [19]

CC(C)c1ccc(C(=O)N=C(N)N)cc1S(C)(=O)=O
inactive: [1] | [2] | [3] | [4] | [5] | [6] | [7] | [8] | [9] | [10] | [11] | [20] | [14] | [16] | [17] | [18] | [19]

COc1ccc(C)cc1
inactive: [1] | [2] | [3] | [4] | [5] | [6] | [7] | [8] | [10] | [11] | [12] | [20] | [14] | [16] | [17] | [19]

O=C(O)CCCc1c[nH]c2ccccc12
inactive: [1] | [2] | [3] | [4] | [5] | [6] | [7] | [8] | [9] | [10] | [11] | [20] | [13] | [14] | [15] | [16] | [19]

CC(C)(C(=O)c1cccnc1)c1cccnc1
inactive: [1] | [2] | [3] | [4] | [5] | [6] | [7] | [8] | [9] | [10] | [11] | [12] | [20] | [14] | [16] | [17] | [18] | [19]

O=c1[nH]c2cc(C(F)(F)F)c(N3CCOCC3)cc2n(CP(=O)(O)O)c1=O
inactive: [1] | [2] | [3] | [4] | [5] | [6] | [7] | [9] | [10] | [11] | [12] | [20] | [13] | [14] | [16] | [19]

COc1ccc(C(=O)NCc2ccc(OCCN(C)C)cc2)cc1OC
inactive: [1] | [2] | [3] | [4] | [5] | [6] | [7] | [8] | [9] | [10] | [11] | [20] | [14] | [16] | [17] | [18] | [19]
